BCR signal inh: qHTS Assay to Find Inhibitors of Chronic Active B-Cell Receptor Signaling | ABC-DLBCL IkBa-CBG/CBR reporter, luminescence ratio, 4 h | Potency, µM (series often up to 46.1 µM), inactives show at the highest dose activity change, negative = inhibition, usual class: inhibitors | 340,000 compounds, 0.05% hits | AID 493014, 2011; active = well fitted inhibition curve with a large enough effect in the signal ratio, with a control signal flat, not every such curve was filed as active; inconclusive = small, poorly fitted or top-dose-only effect, or effect the other way, or a change in a side signal; the % refers to the signal ratio;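 note: potency is the fitted concentration of half-maximal effect; plate controls were basal doxycycline-induced cells for no effect and cells given 10 µM MG132 for full effect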
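Concentration-response series (up to 46 uM) were applied to TMD8 dual-reporter cells for 4 h at 37C with doxycycline. Green/red ratio, after filter-overlap correction, defined %Activity; red signal alone was normalised to basal cells and zero luminescence.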
TDP1 cell CPT: qHTS for Inhibitors of human tyrosyl-DNA phosphodiesterase 1 (TDP1): qHTS in cells in presence of CPT; Potency, µM (series often up to 46.2 µM), inactives show at the top dose activity change, negative = growth inhibition, hits mostly inhibitors; 420,000 compounds, 12% hits; chicken DT40 Tdp1-/-;hTDP1 cells + 20 nM CPT, ATP luminescence, 48 h; note: potency is the fitted concentration of half-maximal effect; % is set by controls: 0 for no effect and ±100 for the full control effect; nearly all actives have a fitted effect of over 55% in size
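Chicken DT40 Tdp1-/- cells stably complemented with human TDP1 were seeded at 400 cells/well in medium containing 20 nM camptothecin, exposed to pin-transferred compounds, and grown at 37 °C for at least 48 hr. Viability was read as ATP luminescence.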
SW480 rerep: A quantitative high throughput screen for small molecules that induce DNA re-replication in SW480 colon adenocarcinoma cells | 340,000 compounds, 1.8% hits | SW480 DNA re-replication, Hoechst DNA content imaging, 48 h | AID 624297, 2012 | Potency, µM (top dose mostly 46.1 µM), for inactives: top-dose re-replication activation, usual class: activators; note: potency is the fitted concentration of half-maximal effect; % of control where 0% means no effect; nearly all actives have a fitted effect of over 55% in size
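Quantitative HTS format with DMSO vehicle controls; 48 hr drug incubation at 37 C, then 40 min Hoechst staining and scanning imager measurement at 405 nm excitation.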
MCF10A rereplic: A quantitative high throughput screen for small molecules that induce DNA re-replication in MCF 10a normal breast cells; MCF 10A DNA re-replication, Hoechst nuclear intensity, 48 h; 350,000 compounds, 2.9% hits; Potency, µM (top dose mostly 46.1 µM), inactives show at the highest dose activity, positive = re-replication, actives largely listed as activators; AID 624296, 2012; note: potency is the fitted concentration of half-maximal effect; % of control where 0% means no effect; nearly all actives have a fitted effect of over 50% in size
DT40 TDP1 no CPT: qHTS for Inhibitors of human tyrosyl-DNA phosphodiesterase 1 (TDP1): qHTS in cells in absence of CPT | 420,000 compounds, 15% hits | DT40 Tdp1-/- hTDP1 cells, no CPT, ATP luminescence, 48 h | Potency, µM (titrated, usually from 46.2 µM), for the others: at the highest dose activity change, negative = growth inhibition, usual class: inhibitors; note: potency is the fitted concentration of half-maximal effect; % is set by controls: 0 for no effect and ±100 for the full control effect; nearly all actives have a fitted effect of over 55% in size
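Stably hTDP1-transfected Tdp1-null chicken DT40 cells were treated with library compounds minus camptothecin and grown for at least 48 hr at 37 °C, after which cellular ATP was quantified by luminescence.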
IL-1B inflam inh: qHTS for Inhibitors of Inflammasome Signaling: IL-1-beta AlphaLISA Primary Screen. THP-1 LPS/ATP IL-1B secretion, AlphaLISA, 16 h; stronger effect = lower value. activity change, % at 57.5 µM. 360,000 compounds, 4.7% hits; in the data active = activity change below about -50%; inconclusive = mostly about -30% to -49%; note: % is set by controls: 0 for no effect and ±100 for the full control effect
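THP-1 cells pretreated 1 hr with compounds (up to 57.5 uM final), then stimulated with LPS (250 ng/mL final) plus ATP (1.25 mM final); secreted IL-1B measured by AlphaLISA after 16 hr, decreased signal indicating inhibition.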
The depositor's hits bear a star; ? = inconclusive; / = not tested or not shown; [ ] = another dose, or the depositor's remark. Only some compounds are listed: those with a hit (about 19% of all), similar ones and a draw of the others. Unless noted, calls come from the whole dose curve; as a rule, active = well fitted curve in the direction sought with a large enough effect; inconclusive = small, poorly fitted or top-dose-only effect, or another doubt; inactive = no such curve, though single readings can be large; an effect the other way counts as inactive or inconclusive.

SMILES | BCR signal inh | TDP1 cell CPT | SW480 rerep | MCF10A rereplic | DT40 TDP1 no CPT | IL-1B inflam inh
COc1ccc(C(=O)N2CCc3cc4c(cc3C2C)OCCCO4)cc1 (centres undefined) | -21% | 21µM* | 2% | -19% | 21µM* | -2
CCCCOc1ccc(C(=O)N(Cc2ccc(N(C)C)cc2)Cc2ccco2)cc1 | / | ? | / | / | 13µM* | /
COc1ccc(NC(=O)CN(C)C(=O)/C=C/c2ccc(OCc3ccccc3)cc2)cc1 | ? | -28% | 7% | ? | ? | -3
CCCNC(=O)C1(C)CCCN(Cc2ccccc2C#N)C1 (centres undefined) | / | ? | / | / | ? | 12
COCCNC(=O)/C(C#N)=C/c1c(N2CCCCCC2)nc2ccccn2c1=O | 6% | -11% | 5% | -15% | ? | -14
O=c1nc(/C=C/c2cccn2-c2ccc([N+](=O)[O-])cc2)cc(C(F)(F)F)[nH]1 | 2% | -37% | -6% | -8% | 0% | -1
CN1CCN(C(=O)CCN2C(=O)/C(=C\c3ccc(Cl)cc3Cl)SC2=S)CC1 | ? | 15µM* | ? | ? | 12µM* | -85*
COCc1cccc(-c2csc(C(O)c3ccccc3)n2)c1 (centres undefined) | / | ? | / | / | ? | 8
COc1ccc(OC)c(NS(=O)(=O)Cc2ccccc2)c1 | 2% | / | / | / | / | /
CC(=O)Nc1cccc(-c2nc3ccc(NC(C)=O)cc3[nH]2)c1 | ? | 9% | -8% | 0% | -9% | 10
COC(=O)N/N=C/c1ccccc1OCCOc1ccc(OC)cc1 | -26% | -92% | ? | ? | 16µM* | -11
COc1ccc(-c2noc(N3CCC(C(=O)N(C)c4cc(Cl)ccc4OC)CC3)n2)cc1 | / | 16µM* | / | / | ? | /
Cc1ccc(C)c(S(=O)(=O)N2CCN(C(=O)c3ccc(OCc4c(C)noc4C)cc3)CC2)c1 | -20% | ? | -1% | 17% | ? | -6
COC(=O)c1scc(-c2ccc(C)cc2)c1S(=O)(=O)N1CCN(c2ccc(C)cc2C)CC1 | / | 15µM* | / | / | 9.2µM* | /
Cc1ccccc1C(=O)Nc1cc2c(cc1N1CCCCC1)n(C)c(=O)n2C | / | -82% | / | / | 12µM* | /
CCOC(=O)N(C)C[C@H]1OCc2cnnn2CCCC(=O)N([C@H](C)CO)C[C@H]1C | / | 1% | / | / | -3% | 12
CSc1ccc(NC(=O)NCCCN2CCN(c3ccccc3F)CC2)cc1 | 4% | 21µM* | 1% | 0% | 21µM* | ?
COC(=O)c1ccc(NC(=O)C(=O)NCCc2sc(-c3cccc(F)c3)nc2C)cc1 | / | 12µM* | / | / | ? | /
CCOc1cc(C2C(C(=O)OC)=C(C)NC3=C2C(=O)c2ccccc23)cc(Br)c1OCC (centres undefined) | / | ? | / | / | 5.2µM* | /
